Data taken from PubChem BioAssay (NCATS).
Records with an inconclusive call do not appear. Activity calls are given as the source filed them. Calls come from the whole dose curve. Bridge positions count the residues as written; N and C are the ends. Square brackets hold non-standard residues; d marks the D form. Peptide text beside a SMILES is read from it. Orn = NCCC[CH](N)C(=O)O; Mpa = O=C(O)CCS

What was measured:
[1] = Primary qHTS for inhibitors of SARS-S pseudo-typed particle cell entry (AID 1479145); conditions: outcome: dose series up to 57.1 µM unless noted; note: nearly all actives have a fitted effect of over 45% in size; for activity change, negative = inhibition: % is set by controls: 0 for no effect and ±100 for the full control effect
[2] = Primary qHTS for Huh7 cytotoxicity: counterscreen for inhibitors of MERS-S pseudotyped particle cell entry (AID 1479147); conditions: outcome: dose series up to 57.1 µM unless noted; for activity change, negative = cytotoxicity: % is set by controls: 0 for no effect and ±100 for the full control effect
[3] = Primary qHTS for inhibitors of MERS-S pseudo-typed particle cell entry (AID 1479149); conditions: outcome: dose series up to 57.1 µM unless noted; note: nearly all actives have a fitted effect of over 60% in size; for activity change, negative = inhibition: % is set by controls: 0 for no effect and ±100 for the full control effect
[4] = Primary qHTS for Vero E6 cytotoxicity: counterscreen for inhibitors of SARS-S pseudo-typed particle cell entry (AID 1479150); conditions: outcome: dose series up to 57.1 µM unless noted; for activity change, negative = cytotoxicity: % is set by controls: 0 for no effect and ±100 for the full control effect
[5] = Cytotoxicity counterscreen for inhibitors of SARS-CoV-2 cell entry (AID 1645845); conditions: outcome: dose series up to 57.1 µM unless noted; note: nearly all actives have a fitted effect of over 50% in size
Procedure, shortened: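 48 h compound treatment (after 1 h preincubation), HEK293-ACE2 cells, 37 C/5% CO2; ATP luminescence endpoint; normalized to cell wells and media blanks.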

[6] = Primary qHTS to identify inhibitors of SARS-CoV-2 cell entry (AID 1645846); conditions: SARS-CoV-2 pseudovirus cell entry assay, luminescence; activity change, negative = inhibition: at 57.1 µM (top of the series) unless noted; note: nearly all actives have a fitted effect of over 45% in size
Procedure, shortened: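 Luminescence readout (Bright-Glo luciferase) 48 h after pseudoparticle addition. HEK293-ACE2 cells, 1500/well; compound pre-incubation 1 h; Normalized to spike PP and bald PP.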

CN1CC(O)c2cc(N=NC(N)=O)c(O)cc21 (stereo not given)
-20%: activity change, negative = inhibition [6]
inactive: Potency [1] | Potency [2] | Potency [3] | Potency [4] | Potency [5]

C#C[C@]1(O)CC[C@H]2[C@@H]3CCC4=C/C(=N/O)CC[C@@H]4[C@H]3CC[C@@]21CC
inactive: Potency [1] | Potency [2] | Potency [3] | Potency [4] | Potency [5]
-1.12%: activity change, negative = inhibition [6]

NC[C@@H]1CC[C@@H](N)[C@@H](O[C@H]2[C@H](O)[C@@H](O[C@H]3O[C@H](CO)[C@@H](O)[C@H](N)[C@H]3O)[C@H](N)C[C@@H]2N)O1
-17.7% [at 27.1 µM]: activity change, negative = inhibition [6]
inactive: Potency [1] | Potency [2] | Potency [3] | Potency [4] | Potency [5]

CCCC1C(=O)N2C(N(C)C)=Nc3ccc(C)cc3N2C1=O (stereo not given)
2.29% [at 114 µM]: activity change, negative = inhibition [6]
inactive: Potency [1] | Potency [2] | Potency [3] | Potency [4] | Potency [5]

O=C[C@H](O)[C@@H](O)[C@H](O)[C@H](O)CO
inactive: Potency [1] | Potency [2] | Potency [3] | Potency [4] | Potency [5] | Potency [6]

C[C@@H]1C[C@H]2[C@@H]3CCC4=CC(=O)C=C[C@]4(C)[C@@]3(F)[C@@H](O)C[C@]2(C)[C@@]1(O)C(=O)COP(=O)(O)O
inactive: outcome [1] inactive [at 11.4 µM] | outcome [2] inactive [at 11.4 µM] | outcome [3] inactive [at 11.4 µM] | outcome [4] inactive [at 11.4 µM] | outcome [5] inactive [at 11.3 µM] | outcome [6] inactive [at 11.3 µM]

CCCCN=C(N)NC(=N)N
inactive: outcome [1] inactive [setting not given] | outcome [2] inactive [setting not given] | outcome [3] inactive [setting not given] | outcome [4] inactive [setting not given] | outcome [5] inactive [setting not given] | outcome [6] inactive [setting not given]

CCCCCCCCCCCCCC(=O)OCC(COP(=O)([O-])OCC[N+](C)(C)C)OC(=O)CCCCCCCCCCCCC (stereo not given)
-12.7%: activity change, negative = inhibition [6]
inactive: Potency [1] | Potency [2] | Potency [3] | Potency [4] | Potency [5]

Cn1cc(OCC(O)CNC(C)(C)C)c2ccccc2c1=O (stereo not given)
-17.6%: activity change, negative = inhibition [6]
inactive: Potency [1] | Potency [2] | Potency [3] | Potency [4] | Potency [5]

NC[C@@H]1O[C@H](O[C@H]2[C@@H](O)[C@H](O[C@@H]3[C@@H](O)[C@H](N)C[C@H](N)[C@H]3O[C@H]3O[C@H](CO)[C@@H](O)[C@H](O)[C@H]3N)O[C@@H]2CO)[C@H](N)[C@@H](O)[C@@H]1O
inactive: activity change, negative = inhibition [1] -8.64% [at 0.573 µM] | outcome [2] inactive [at 0.573 µM] | outcome [3] inactive [at 0.573 µM] | activity change, negative = cytotoxicity [4] -20.5% [at 0.573 µM] | activity change, negative = cytotoxicity [5] -2.38% [at 0.702 µM] | outcome [6] inactive [at 0.702 µM]

CO[C@H]1C[C@@H]2CC[C@@H](C)[C@@](O)(O2)C(=O)C(=O)N2CCCC[C@H]2C(=O)O[C@H]([C@H](C)C[C@@H]2CC[C@@H](OC(=O)C(C)(CO)CO)[C@H](OC)C2)CC(=O)[C@H](C)/C=C(\C)[C@@H](O)[C@@H](OC)C(=O)[C@H](C)C[C@H](C)/C=C/C=C/C=C/1C
inactive: Potency [1] | Potency [2] | Potency [3] | Potency [4] | Potency [5]
-29.8% [at 27.1 µM]: activity change, negative = inhibition [6]

CCC(=O)O[C@]1(C(=O)COC(C)=O)CC[C@H]2[C@@H]3C[C@H](C)C4=CC(=O)C=C[C@]4(C)[C@H]3[C@@H](O)C[C@@]21C
-17.7%: activity change, negative = inhibition [6]
inactive: Potency [1] | Potency [2] | Potency [3] | Potency [4] | Potency [5]

C[C@@H](O)[C@H]1C(=O)N2C(C(=O)O)=C(S[C@@H]3CN[C@H](C(=O)Nc4cccc(C(=O)O)c4)C3)[C@H](C)[C@H]12
0.84%: activity change, negative = inhibition [6]
inactive: Potency [1] | Potency [2] | Potency [3] | Potency [4] | Potency [5]

Cc1ncc(C[n+]2csc(CCOP(=O)(O)OP(=O)(O)O)c2C)c(N)n1
-1.65% [at 0.702 µM]: activity change, negative = inhibition [6]
inactive: outcome [1] inactive [at 0.573 µM] | outcome [2] inactive [at 0.573 µM] | outcome [3] inactive [at 0.573 µM] | activity change, negative = cytotoxicity [4] -14.9% [at 0.573 µM] | activity change, negative = cytotoxicity [5] 3.84% [at 0.702 µM]

CN(Cc1ccccc1)C(=O)[C@H](NC(=O)c1cc2cc(NC(=O)c3ccccc3-c3ccc(C(F)(F)F)cc3)ccc2n1C)c1ccccc1
inactive: Potency [1] | Potency [2] | Potency [3] | Potency [4] | Potency [5]
-7.12%: activity change, negative = inhibition [6]

CC(C)(C)CC(=O)OCC(=O)[C@@]12OC(C)(C)O[C@@H]1C[C@H]1[C@@H]3CCC4=CC(=O)C=C[C@]4(C)[C@@]3(F)[C@@H](O)C[C@@]12C
inactive: Potency [1] | Potency [2] | Potency [3] | Potency [4] | Potency [5]
-18.4%: activity change, negative = inhibition [6]

C[C@@H](O)[C@H]1C(=O)N2C(C(=O)[O-])=C(SC3Cn4cnc[n+]4C3)[C@H](C)[C@H]12 (stereo not given in full)
inactive: activity change, negative = inhibition [1] -18.9% [at 11.4 µM] | outcome [2] inactive [at 11.4 µM] | activity change, negative = inhibition [3] -3.17% [at 11.4 µM] | activity change, negative = cytotoxicity [4] 4.16% [at 11.4 µM] | outcome [5] inactive [at 11.3 µM]
-12.2% [at 11.3 µM]: activity change, negative = inhibition [6]

O=[N+]([O-])O[C@@H]1CO[C@H]2[C@@H]1OC[C@@H]2O
inactive: Potency [1] | Potency [2] | Potency [3] | Potency [4] | Potency [5]
-29.2% [at 114 µM]: activity change, negative = inhibition [6]

CCOc1ccc(CC2NC(=O)CCSSCC(C(=O)N3CCCC3C(=O)NC(CCCN)C(=O)NCC(N)=O)NC(=O)C(CC(N)=O)NC(=O)C(C(C)O)NC(=O)C(C(C)CC)NC2=O)cc1 (stereo not given) ([Mpa]Y(Et)ITNCP[Orn]G-NH2; disulfide 1-6; configuration not given here)
inactive: Potency [1] | Potency [2] | Potency [3] | Potency [4] | Potency [5]
-38.4%: activity change, negative = inhibition [6]

C=CC1=C(C(=O)O)N2C(=O)[C@@H](NC(=O)/C(=N\OCC(=O)O)c3csc(N)n3)[C@H]2SC1
inactive: Potency [1] | Potency [2] | Potency [3] | Potency [4] | Potency [5]
-7.67%: activity change, negative = inhibition [6]
